Rce1 inhib – inhibitors of yeast Ras-converting enzyme; Q03530; calls only; yeast membranes, quenched prenylated peptide cleavage fluorescence; AID 2563; hit rate 0.27% among 290,000;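 active = fall in fluorescence gain of 50% or more versus controls, with final raw signal at or below 3038400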;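 note: plate controls were neutral control wells for no effect and wells lacking membranes for full effect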
Target sequence (Q03530 whole entry, looked up): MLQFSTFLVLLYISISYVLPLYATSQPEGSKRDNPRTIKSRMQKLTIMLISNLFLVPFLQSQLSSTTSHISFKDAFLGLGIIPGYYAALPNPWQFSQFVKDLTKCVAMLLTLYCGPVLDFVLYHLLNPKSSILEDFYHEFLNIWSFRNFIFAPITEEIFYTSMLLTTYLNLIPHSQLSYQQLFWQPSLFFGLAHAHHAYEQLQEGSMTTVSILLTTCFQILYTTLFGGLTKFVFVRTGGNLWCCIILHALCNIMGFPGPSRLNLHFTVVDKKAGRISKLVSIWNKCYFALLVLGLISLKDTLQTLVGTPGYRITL
V-ATPase pH – regulators of yeast V-ATPase proton transport. S. cerevisiae, pHLuorin cytosolic pH fluorescence. response, % at 10 µM. hit rate 0.37% among 350,000; in the data active = response mostly above about 7.3%, no sharp cut-off; inactive = mostly below about 5.4%; note: actives read high
Efflux pump inh – inhibitors of Candida antifungal efflux pumps expressed in yeast; S. cerevisiae Candida pump triplex, Nile Red efflux; inhibition, % at 10 µM; hit rate 0.44% among 330,000;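 active = plate passing quality check with inhibition over a set limit, or well fluorescence over plate mean plus 4 SD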;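 note: Nile Red retained in pooled yeast measured as flow cytometry median fluorescence; 0% = buffer negative control and 100% = Enniatin B positive control; higher means more Nile Red kept so more efflux inhibition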
NPR2 activator – GC-B (human) receptor activation; P20594; hit rate 0.11% among 370,000; HEK293-GC-B cells, CNP EC30, cGMP TR-FRET; 0% at EC30 CNP, 100% saturating CNP; activation, % at 10 µM;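 active = activation at 10 µM reaching about 35% in either raw or pattern-adjusted values, limit read from the data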
GC-A act – GC-A (human) enzyme activation. hit rate 0.14% among 370,000. HEK293 GC-A cells, cGMP TR-FRET, EC30 ANP; 0% at EC30 ANP, 100% saturating ANP. P16066. activation, % at 10 µM; in the data active = activation above about 40%
NSD2 inh – blocks human histone methyltransferase NSD2; O96028; NSD2 peptide methylation, AlphaScreen, 120 min; inhibition, % at 12.5 µM; hit rate 0.54% among 310,000; in the data active = inhibition above about 50%
AlphaScreen art – interferes with AlphaScreen signal, flagging NSD2 false positives; shares compounds with NSD2 inh; AlphaScreen artifact counterscreen, preloaded methylated H4 peptide; AC35, µM (highest dose often 10 µM), without a hit: top-dose activity change, negative = signal loss; hit rate 9.4% among 1,500; AID 1053174; call rule not given here
An asterisk follows results filed as active; i = inactive; nt = no result given. Rows were chosen to be rich in hits. Some 1.6% of all compounds tested hit in one or more screens of this group.

SMILES | Rce1 inhib | V-ATPase pH | Efflux pump inh | NPR2 activator | GC-A act | NSD2 inh | AlphaScreen art
C=CCN1C(=O)c2ccc(C(=O)OCC(=O)N(C)C3CCCCC3)cc2C1=O | i | 6 | 0 | 0 | 1 | -2 | nt
CC(=O)Nc1ccc(S(=O)(=O)NCCNS(=O)(=O)c2ccc(NC(C)=O)cc2)cc1 | i | 0 | 0 | 2 | 0 | -7 | nt
CCCCn1c(N)c(N(CC)C(=O)c2cccc(F)c2)c(=O)[nH]c1=O | i | 3 | 0 | 2 | 4 | 45 | nt
CCNC(=S)N(CCCN(CC)CC)Cc1cc2cc3c(cc2[nH]c1=O)OCO3 | i | 3 | 0 | 4 | 4 | 84* | -7%
CC1(C)Cc2sc3c(=O)[nH]c(=S)[nH]c3c2CO1 | i | 7 | 0 | -2 | 2 | 75* | -2%
Cc1c(Br)c(=O)oc2c(Br)c(O)ccc12 | i | 0 | 0 | 3 | 3 | 18 | nt
CCN1/C(=C/C(C)=C/c2sc3ccccc3[n+]2CC)Sc2ccccc21 | i | 1 | 0 | 18 | 9 | 112* | 5.5µM*
COc1ccccc1N1CCN(S(=O)(=O)CCNC(=O)c2ccc(Br)o2)CC1 | i | 2 | 0 | -6 | -6 | 76* | -1%
CC12CCC(C)(c3nc4ccccc4nc31)C2(C)C | i | 0 | 0 | 3 | -6 | 53* | -3%
CC(C)(C)C1CCC2(CC1)C(Nc1cccc(C(F)(F)F)c1)=NC(=S)N2CC#N (stereo not given) | i | 3 | 0 | 46* | 2 | 64* | 2%
O=C(N/C(=C\c1cccs1)C(=O)N1CCOCC1)c1ccco1 | i | 2 | 0 | 4 | 2 | -2 | nt
CC(=O)NC1=NN(C(C)=O)C(C)(c2cccc([N+](=O)[O-])c2)S1 (stereo not given) | i | 0 | 0 | 4 | -2 | 99* | 2%
CCN=C1S/C(=C\c2ccc(N3CCOCC3)cc2C)C(=O)N1CC | i | -1 | 0 | -4 | -4 | 1 | nt
CCN(CC)CCCN(Cc1cc2cc3c(cc2[nH]c1=O)OCO3)C(=S)NCCOC | i | 2 | 0 | 0 | 5 | 27 | nt
O=C(Nc1ccccc1C(=O)O)c1cccc(NC(=O)c2ccc(Br)o2)c1 | i | 1 | 0 | 4 | 0 | 1 | nt
Cc1cccn2c(=O)c(/C=C(\C#N)C(=O)NC3CCS(=O)(=O)C3)c(Oc3ccc(F)cc3)nc12 (stereo not given) | i | 4 | 0 | 3 | 7 | 4 | nt
O=C(CN1CCC(C(=O)c2ccc3c(c2)OCCO3)CC1)NCc1ccccc1 | i | 1 | 0 | -9 | -1 | 65* | 1%
Cc1c(C(=O)c2no[n+]([O-])c2C(=O)c2cnn(C)c2C)cnn1C | i | 0 | 0 | 3 | -3 | 66* | -4%
O=C(Cc1c(Cl)cccc1Cl)OCC(=O)N1CCc2ccccc2C1 | i | 1 | 0 | 2 | -2 | 0 | nt
O=C1CCCC(O)=C1N=Nc1ccc(C(=O)O)cc1 | i | 0 | 0 | 2 | 0 | 96* | 0%
O=C(O)c1cccc(-n2cccc2/C=C\[N+](=O)[O-])c1 | i | 1 | 0 | 1 | 0 | 69* | -2%
CCc1ccc(OC)c(S(=O)(=O)Nc2ccccc2C)c1 | i | -1 | 0 | -1 | -5 | 2 | nt
C#CCNC(=O)C[C@@H]1C(=O)N(CC=C)/C2=C/CCCCC[C@]21C(=O)OCC | nt | nt | nt | -2 | 2 | nt | nt
Cc1nnc(N/N=C\c2ccc(-c3ccccc3[N+](=O)[O-])o2)n1N | i | -1 | 0 | -10 | -7 | 93* | -8%
COC(=O)CN1C(=O)N/C(=C/c2ccc(OC)cc2)C1=O | i | -1 | 0 | -4 | -5 | -3 | nt
SMILES | Rce1 inhib | V-ATPase pH | Efflux pump inh | NPR2 activator | GC-A act | NSD2 inh | AlphaScreen art
CC(=O)c1ccc(-n2c(-c3cc(-c4ccco4)[nH]n3)n[nH]c2=S)cc1 | i | 11 | 0 | -5 | -1 | 59* | -6%
CCCC#Cc1ccc(CC[C@H]2O[C@H]3CC[C@@H](CO)O[C@H]3C[C@H]2NC(=O)CN2CCOCC2)cc1 | nt | nt | nt | 5 | 7 | nt | nt
O=C(Nc1ccc(F)cc1F)C1CCN(c2nnc(-n3cccc3)s2)CC1 | nt | nt | nt | -3 | -1 | -2 | nt
COc1ccc(NS(=O)(=O)c2ccc3c(c2)[C@H]2C=CC[C@H]2[C@@H](c2ccc(C(=O)O)cc2)N3)cc1 | i | -2 | 0 | 4 | -7 | 55* | -11%
Cc1[nH]c2ccc(C(=O)NCCCN3CCCC3)cc2c1C | i | 0 | 1 | 1 | -1 | nt | nt
CC(=O)c1cn(CC(=O)Nc2ccccc2F)c2ccccc12 | nt | -3 | 0 | 4 | 4 | 0 | nt
NC(=NCc1ccc2c(c1)OCO2)NC(=O)c1ccccc1 | i | 0 | nt | -1 | -2 | 88* | 0%
CC(=O)NCCN1C(=O)C2C3c4ccccc4C(c4ccccc43)C2C1=O (stereo not given) | i | -5 | 0 | 4 | -2 | 76* | -4%
Cc1ccc(/C=C2/SC(=O)NC2=S)o1 | nt | 1 | nt | nt | nt | 177* | -13%
Cc1cc(C=O)c(C)n1-c1ccc(Cl)c(C(=O)O)c1 | i | 3 | 0 | 1 | -4 | 167* | -8%
O=C(NNC(=O)c1ccc(NC(=O)C2CC2)cc1)c1ccc(F)cc1 | i | 0 | 0 | 2 | 0 | 52* | -5%
COc1ccc(C)cc1S(=O)(=O)Nc1ccccc1C | i | 0 | 0 | -2 | -2 | 69* | 1%
O=C(NC1CCCCN(Cc2cccc(C(F)(F)F)c2)C1=O)c1ccc(F)c(F)c1 (stereo not given) | nt | nt | nt | -2 | 6 | nt | nt
C=CC[n+]1c(-c2ccc(Cl)cc2Cl)csc1Nc1c(C)n(C)n(-c2ccccc2)c1=O | i | -2 | 0 | 4 | -4 | 51* | -14%
CCOC(=O)C1=C(N)Oc2cc(O)ccc2C1c1cccc(Cl)c1 (stereo not given) | i | 4 | 0 | -4 | 6 | 2 | nt
COc1ccc(-c2nnc3n2N=C(C)CS3)cc1 | i | 0 | 0 | -8 | 5 | 68* | -3%
COC(=O)C1CN(Cc2ccc(F)cc2)CCS(=O)(=O)N1Cc1cn(CCOC(C)=O)nn1 (stereo not given) | nt | nt | nt | 4 | -3 | nt | nt
COC(=O)c1cccc(OCC(C)CN2CCC(C(O)(c3ccccc3)c3ccccc3)CC2)c1 (stereo not given) | nt | nt | nt | -8 | -13 | nt | nt
Cc1ccc(NC(=S)N2CCC(NC(=O)c3ccc(C)cc3)CC2)cc1 | nt | -3 | 0 | -3 | -1 | nt | nt
NC1=C(Cl)C(=O)c2ccc(S(N)(=O)=O)cc2C1=O | nt | 1 | nt | -6 | -3 | 114* | -2%
CC(=NO)c1cc(Br)c2cccc3c2c1CC3 | nt | -1 | nt | -1 | 1 | 66* | -3%
